Laboratory results published in PubChem BioAssay (EPA / NIEHS).
Values joined by “and” are separate entries in the source; they are usually repeats but may differ in a detail not shown here. Equal values may be shown once. Inconclusive results are not listed. Active and inactive are the calls of the source. How the source made its calls, unless noted: active means hit-call score of the fitted dose curve at least 0.9, where 1 is the maximum; inactive means score below 0.9.

Assays:
[1] = read-out: Monocyte Chemoattractant Protein-1 (MCP1), CCL2 (gene 6347); assay: BSK_SAg_MCP1: BioMAP Diversity Plus: SAg Assay for Monocyte Chemoattractant Protein-1 (MCP1) Biomarker Activity (AID 2283090); settings: primary human HUVEC with PBMC; actives raise or lower the signal
Summary of the method: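 Values derive from bidirectional fitting of ELISA-measured MCP1 against DMSO controls. Readings were taken 24 h after dosing human vascular endothelial cells co-cultured with peripheral blood mononuclear cells under superantigen stimulation.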

[2] = read-out: E-selectin (Homo sapiens) (UniProt P16581); assay: BSK_SAg_Eselectin: BioMAP Diversity Plus: SAg Assay for Eselectin Biomarker Activity (AID 2283091); settings: primary human HUVEC with PBMC; actives raise or lower the signal
Summary of the method: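 Human umbilical vein endothelial cells co-cultured with peripheral blood mononuclear cells, SAg system. E-selectin is measured by ELISA 24 h after dosing and fitted bidirectionally against DMSO. Cytotoxicity is checked by SRB staining of parallel cultures.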

[3] = read-out: Monokine induced gamma interferon (MIG), CXCL9 (gene 4283); assay: BSK_SAg_MIG: BioMAP Diversity Plus: SAg Assay for Monokine induced gamma interferon (MIG) Biomarker Activity (AID 2283092); settings: primary human HUVEC with PBMC; actives raise or lower the signal
Summary of the method: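 Endothelial cells and PBMC were co-cultured, exposed to test chemicals, and sampled 24 h later. MIG was measured by ELISA, and responses were fitted in both directions relative to DMSO.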

[4] = BSK_SAg_PBMCCytotoxicity: PBMC Cytotoxicity Assessment in the BioMAP Diversity Plus: SAg Assay (AID 2283093); settings: primary human HUVEC with PBMC;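 further: PBMC viability measured as Alamar Blue reduction fluorescence at 546/580 nm; fitted both ways against DMSO so a hit may be loss or gain of signal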;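 on AC50: PBMC superantigen activated with SEB plus TSST-1 one hour after compound addition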
Summary of the method: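 Alamar Blue reduction (6 h, 546/580 nm) reports PBMC cytotoxicity after 90 h superantigen activation (SEB, TSST-1; 20 ng/mL final each) with 1 h compound pre-treatment. Gain or loss of signal fitted versus DMSO.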

[5] = read-out: Interleukin-8 (IL8), CXCL8 (gene 3576); assay: BSK_SAg_IL8: BioMAP Diversity Plus: SAg Assay for Interleukin-8 (IL8) Biomarker Activity (AID 2283094); settings: primary human HUVEC with PBMC; actives raise or lower the signal
Summary of the method: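 ELISA readout of IL-8 from a superantigen-activated endothelial/PBMC primary human co-culture, taken 24 h post-dosing and fitted in both directions against DMSO; parallel SRB total-protein staining flags overt cytotoxicity.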

[6] = BSK_SAg_Proliferation: Cell Proliferation Assessment in the BioMAP Diversity Plus: SAg Assay (AID 2283095); settings: primary human HUVEC with PBMC;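 further: relative cell number as total protein by SRB absorbance in sub-confluent culture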
Summary of the method: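 Relative cell number in the endothelial cell/PBMC co-culture was quantified at 96 h by SRB staining (0.1% SRB, 10% TCA fixation, read at 560 nm). Curves were fitted in both directions relative to DMSO baseline.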

[7] = BSK_SAg_SRB: Viability Assessment in the BioMAP Diversity Plus: SAg Assay (AID 2283096); settings: primary human HUVEC with PBMC;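 further: cells read one day after compound addition; hits may be either gain or loss of signal compared with DMSO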
Summary of the method: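 This overt-cytotoxicity endpoint quantifies protein in human endothelial/PBMC co-cultures at 24 h using SRB absorbance (560 nm) after trichloroacetic acid fixation. Values reflect signal change from the DMSO negative control, fitted bidirectionally.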

[8] = target: human CYP19A1, CYP19A1 (gene 1588) (UniProt P11511); assay: NVS_ADME_hCYP19A1: NovaScreen (NVS) CYP450-related Enzyme Activity (ADME) Assay for human CYP19A1 (AID 2283098; active means hit-call score of the fitted dose curve at least 0.9, where 1 is the maximum)
Summary of the method: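 Compounds were first screened at 10 uM in duplicate against purified enzyme, with a fluorogenic substrate and fluorescence intensity detection after 0.5 h. Inhibition appears as reduced signal against acetonitrile control.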

[9] = target: human CYP2A6, CYP2A6 (gene 1548) (UniProt P11509); assay: NVS_ADME_hCYP2A6: NovaScreen (NVS) CYP450-related Enzyme Activity (ADME) Assay for human CYP2A6 (AID 2283099; active means hit-call score of the fitted dose curve at least 0.9, where 1 is the maximum)
Summary of the method: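 Recombinant human CYP2A6 expressed in insect cells, cell-free; fluorogenic substrate turnover read by fluorescence intensity 0.5 h after dosing. Primary screen 10 uM in duplicate, then concentration-response up to 20 uM; acetonitrile as negative control.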

[10] = target: human CYP2D6, CYP2D6 (gene 1565) (UniProt P10635); assay: NVS_ADME_hCYP2D6: NovaScreen (NVS) CYP450-related Enzyme Activity (ADME) Assay for human CYP2D6 (AID 2283107; active means hit-call score of the fitted dose curve at least 0.9, where 1 is the maximum)
Summary of the method: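 Cell-free assay using recombinant human CYP2D6 expressed in insect cells, with a fluorogenic substrate read after 1 h. Primary screen in duplicate at 10 uM; actives followed up in concentration series. Loss of signal fitted relative to acetonitrile.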

[11] = target: Cytochrome P450 2C19 (Homo sapiens) (UniProt P33261); assay: NVS_ADME_hCYP2C19: NovaScreen (NVS) CYP450-related Enzyme Activity (ADME) Assay for human CYP2C19 (AID 2283113; active means hit-call score of the fitted dose curve at least 0.9, where 1 is the maximum;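 further: potency for inhibition seen as loss of fluorescent signal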)
Summary of the method: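 Cell-free recombinant human CYP2C19 from insect cells, fluorescent substrate; activity read by fluorescence intensity 1 h after dosing. Primary screen in duplicate at 10 uM; actives retested in concentration series. Signal loss versus acetonitrile negative control.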

[12] = target: human CYP1A2, CYP1A2 (gene 1544) (UniProt P05177); assay: NVS_ADME_hCYP1A2: NovaScreen (NVS) CYP450-related Enzyme Activity (ADME) Assay for human CYP1A2 (AID 2283102; active means hit-call score of the fitted dose curve at least 0.9, where 1 is the maximum;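 on AC50: potency for inhibition since loss of fluorescence marks reduced CYP1A2 activity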)
Summary of the method: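 Recombinant human CYP1A2 from insect cells, cell-free, fluorogenic substrate; read 0.5 h after dosing with loss of fluorescence signal indicating inhibition. Primary screen in duplicate at 10 uM, acetonitrile as negative control.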

[13] = target: human CYP2J2, CYP2J2 (gene 1573) (UniProt P51589); assay: NVS_ADME_hCYP2J2: NovaScreen (NVS) CYP450-related Enzyme Activity (ADME) Assay for human CYP2J2 (AID 2283106; active means hit-call score of the fitted dose curve at least 0.9, where 1 is the maximum)
Summary of the method: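 Chemicals were first tested at 10 uM in duplicate, and hits meeting criteria such as 30% inhibition were run in singleton concentration series with a 20 uM top concentration. Enzyme activity of recombinant CYP2J2 was measured by fluorescence after 1 h, relative to acetonitrile.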

[14] = target: rat CYP2A1, Cyp2a1 (gene 24894) (UniProt P11711); assay: NVS_ADME_rCYP2A1: NovaScreen (NVS) CYP450-related Enzyme Activity (ADME) Assay for rat CYP2A1 (AID 2283114)
Summary of the method: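 Cell-free fluorescence enzyme-activity read on recombinant rat CYP2A1, taken 0.75 h post-dosing. Compounds were screened in duplicate at 10 uM, then hits tested in concentration series (max 20 uM); inhibition scored relative to acetonitrile baseline.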

[15] = target: human CYP2C9, CYP2C9 (gene 1559) (UniProt P11712); assay: NVS_ADME_hCYP2C9: NovaScreen (NVS) CYP450-related Enzyme Activity (ADME) Assay for human CYP2C9 (AID 2283108; active means hit-call score of the fitted dose curve at least 0.9, where 1 is the maximum)
Summary of the method: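 Cell-free assay of recombinant human CYP2C9 produced in Sf9 cells, with enzyme activity read by fluorescence intensity 0.75 h after compound addition. Loss of signal versus an acetonitrile negative control indicates inhibition. Primary screen used 10 uM in duplicate; actives were retested in concentration series.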

[16] = target: human CYP2B6, CYP2B6 (gene 1555) (UniProt P20813); assay: NVS_ADME_hCYP2B6: NovaScreen (NVS) CYP450-related Enzyme Activity (ADME) Assay for human CYP2B6 (AID 2283101; active means hit-call score of the fitted dose curve at least 0.9, where 1 is the maximum)
Summary of the method: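 Cell-free recombinant enzyme assay with a fluorogenic substrate; fluorescence intensity read 1 hour after dosing. Loss of signal relative to acetonitrile negative control indicates inhibition. Primary screen run in duplicate at 10 uM, actives then tested in concentration series.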

[17] = target: human CYP2C8, CYP2C8 (gene 1558) (UniProt P10632); assay: NVS_ADME_hCYP2C8: NovaScreen (NVS) CYP450-related Enzyme Activity (ADME) Assay for human CYP2C8 (AID 2283104)
Summary of the method: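 Fluorescence readout of substrate turnover by recombinant CYP2C8 after 0.5 h, baseline acetonitrile. Single-concentration duplicate screen at 10 uM preceded singleton concentration series (max 20 uM) for compounds passing the inhibition threshold.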

[18] = target: human CYP1A1, CYP1A1 (gene 1543) (UniProt P04798); assay: NVS_ADME_hCYP1A1: NovaScreen (NVS) CYP450-related Enzyme Activity (ADME) Assay for human CYP1A1 (AID 2283100; active means hit-call score of the fitted dose curve at least 0.9, where 1 is the maximum)
Summary of the method: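 Recombinant CYP1A1 with a fluorogenic substrate, cell-free, read 1 h after dosing; acetonitrile as negative control. Single-concentration screen at 10 uM in duplicate, then concentration-response up to 20 uM for chemicals meeting ~30% inhibition threshold.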

Measured: AC50

Chain of human CYP2A6, CYP2A6 (gene 1548) (P11509 whole entry, looked up): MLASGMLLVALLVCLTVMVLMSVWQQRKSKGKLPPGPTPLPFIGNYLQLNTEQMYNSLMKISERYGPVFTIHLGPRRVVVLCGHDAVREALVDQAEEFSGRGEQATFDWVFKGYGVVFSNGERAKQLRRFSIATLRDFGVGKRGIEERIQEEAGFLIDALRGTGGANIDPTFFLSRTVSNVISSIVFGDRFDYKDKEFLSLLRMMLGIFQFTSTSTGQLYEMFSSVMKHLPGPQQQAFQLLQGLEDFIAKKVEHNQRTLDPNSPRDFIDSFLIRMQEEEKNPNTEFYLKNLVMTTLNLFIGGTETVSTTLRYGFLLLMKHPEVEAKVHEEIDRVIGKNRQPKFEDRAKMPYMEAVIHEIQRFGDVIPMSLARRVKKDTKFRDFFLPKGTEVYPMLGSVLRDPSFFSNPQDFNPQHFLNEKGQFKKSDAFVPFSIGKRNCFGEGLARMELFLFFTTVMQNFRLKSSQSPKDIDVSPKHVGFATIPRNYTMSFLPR
Chain of human CYP2B6, CYP2B6 (gene 1555) (P20813 whole entry, looked up): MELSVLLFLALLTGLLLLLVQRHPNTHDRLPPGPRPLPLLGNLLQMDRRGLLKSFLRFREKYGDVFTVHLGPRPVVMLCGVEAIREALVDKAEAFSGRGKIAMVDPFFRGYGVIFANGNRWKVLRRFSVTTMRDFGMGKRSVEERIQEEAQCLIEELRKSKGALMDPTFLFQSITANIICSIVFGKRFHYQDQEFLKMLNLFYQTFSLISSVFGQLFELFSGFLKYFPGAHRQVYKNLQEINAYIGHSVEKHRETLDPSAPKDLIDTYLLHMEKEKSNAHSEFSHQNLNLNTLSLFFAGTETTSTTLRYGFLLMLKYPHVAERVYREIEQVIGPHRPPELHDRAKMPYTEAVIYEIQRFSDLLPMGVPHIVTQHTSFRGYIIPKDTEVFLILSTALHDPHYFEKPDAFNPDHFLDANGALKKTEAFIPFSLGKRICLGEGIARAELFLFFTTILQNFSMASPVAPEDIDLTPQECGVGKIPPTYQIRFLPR
Chain of human CYP2J2, CYP2J2 (gene 1573) (P51589 whole entry, looked up): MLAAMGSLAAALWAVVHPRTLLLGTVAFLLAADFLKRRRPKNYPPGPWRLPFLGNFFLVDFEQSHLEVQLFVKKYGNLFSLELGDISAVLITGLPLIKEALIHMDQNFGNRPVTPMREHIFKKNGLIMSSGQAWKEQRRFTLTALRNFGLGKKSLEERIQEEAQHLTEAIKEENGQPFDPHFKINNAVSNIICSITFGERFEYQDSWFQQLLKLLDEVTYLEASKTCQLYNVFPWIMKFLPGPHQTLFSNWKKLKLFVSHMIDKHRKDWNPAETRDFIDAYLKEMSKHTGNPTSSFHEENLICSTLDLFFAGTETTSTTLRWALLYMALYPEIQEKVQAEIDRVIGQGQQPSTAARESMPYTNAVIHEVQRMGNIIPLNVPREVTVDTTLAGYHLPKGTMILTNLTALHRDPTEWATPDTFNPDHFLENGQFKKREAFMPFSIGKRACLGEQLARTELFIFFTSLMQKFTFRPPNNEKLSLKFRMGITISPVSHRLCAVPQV
Chain of E-selectin (Homo sapiens) (P16581 whole entry, looked up): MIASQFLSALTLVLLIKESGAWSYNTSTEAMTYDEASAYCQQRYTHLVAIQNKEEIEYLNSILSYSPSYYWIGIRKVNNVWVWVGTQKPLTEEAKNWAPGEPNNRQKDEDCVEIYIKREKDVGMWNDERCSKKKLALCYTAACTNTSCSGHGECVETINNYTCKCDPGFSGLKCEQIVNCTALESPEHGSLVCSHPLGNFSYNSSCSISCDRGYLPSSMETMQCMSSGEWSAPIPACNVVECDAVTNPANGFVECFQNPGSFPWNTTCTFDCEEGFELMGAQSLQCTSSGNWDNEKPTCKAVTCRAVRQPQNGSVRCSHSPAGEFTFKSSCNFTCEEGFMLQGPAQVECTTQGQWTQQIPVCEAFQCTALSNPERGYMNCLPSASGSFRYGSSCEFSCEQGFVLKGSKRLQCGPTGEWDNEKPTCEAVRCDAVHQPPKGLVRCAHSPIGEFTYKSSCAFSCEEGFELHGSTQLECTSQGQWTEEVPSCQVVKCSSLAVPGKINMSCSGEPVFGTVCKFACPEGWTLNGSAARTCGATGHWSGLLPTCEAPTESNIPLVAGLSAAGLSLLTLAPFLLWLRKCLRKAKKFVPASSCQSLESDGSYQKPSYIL
Chain of human CYP19A1, CYP19A1 (gene 1588) (P11511 whole entry, looked up): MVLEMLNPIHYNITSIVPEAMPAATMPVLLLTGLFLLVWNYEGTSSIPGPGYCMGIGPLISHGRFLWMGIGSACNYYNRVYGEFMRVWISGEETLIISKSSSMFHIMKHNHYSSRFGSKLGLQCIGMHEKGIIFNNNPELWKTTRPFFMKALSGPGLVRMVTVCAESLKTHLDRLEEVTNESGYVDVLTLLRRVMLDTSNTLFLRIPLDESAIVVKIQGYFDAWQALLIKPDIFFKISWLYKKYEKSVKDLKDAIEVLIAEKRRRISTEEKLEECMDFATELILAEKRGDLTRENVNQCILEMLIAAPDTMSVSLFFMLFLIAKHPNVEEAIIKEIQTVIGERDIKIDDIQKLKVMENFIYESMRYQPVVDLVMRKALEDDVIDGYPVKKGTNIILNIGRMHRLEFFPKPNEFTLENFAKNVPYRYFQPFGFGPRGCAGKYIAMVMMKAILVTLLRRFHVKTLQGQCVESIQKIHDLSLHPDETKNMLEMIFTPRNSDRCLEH
Chain of rat CYP2A1, Cyp2a1 (gene 24894) (P11711 whole entry, looked up): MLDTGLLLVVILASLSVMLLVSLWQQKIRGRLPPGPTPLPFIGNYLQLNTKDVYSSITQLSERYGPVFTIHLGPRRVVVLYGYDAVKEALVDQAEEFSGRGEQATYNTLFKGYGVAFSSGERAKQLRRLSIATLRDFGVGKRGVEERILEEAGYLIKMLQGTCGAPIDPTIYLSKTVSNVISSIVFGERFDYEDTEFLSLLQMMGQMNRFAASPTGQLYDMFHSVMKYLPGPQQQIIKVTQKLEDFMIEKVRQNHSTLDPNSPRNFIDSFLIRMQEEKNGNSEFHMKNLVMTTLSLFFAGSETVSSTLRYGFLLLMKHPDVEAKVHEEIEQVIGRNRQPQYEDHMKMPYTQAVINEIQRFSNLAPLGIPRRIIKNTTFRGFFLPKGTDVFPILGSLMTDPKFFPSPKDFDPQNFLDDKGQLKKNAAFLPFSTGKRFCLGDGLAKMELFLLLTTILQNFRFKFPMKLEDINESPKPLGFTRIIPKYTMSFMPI
Chain of human CYP1A2, CYP1A2 (gene 1544) (P05177 whole entry, looked up): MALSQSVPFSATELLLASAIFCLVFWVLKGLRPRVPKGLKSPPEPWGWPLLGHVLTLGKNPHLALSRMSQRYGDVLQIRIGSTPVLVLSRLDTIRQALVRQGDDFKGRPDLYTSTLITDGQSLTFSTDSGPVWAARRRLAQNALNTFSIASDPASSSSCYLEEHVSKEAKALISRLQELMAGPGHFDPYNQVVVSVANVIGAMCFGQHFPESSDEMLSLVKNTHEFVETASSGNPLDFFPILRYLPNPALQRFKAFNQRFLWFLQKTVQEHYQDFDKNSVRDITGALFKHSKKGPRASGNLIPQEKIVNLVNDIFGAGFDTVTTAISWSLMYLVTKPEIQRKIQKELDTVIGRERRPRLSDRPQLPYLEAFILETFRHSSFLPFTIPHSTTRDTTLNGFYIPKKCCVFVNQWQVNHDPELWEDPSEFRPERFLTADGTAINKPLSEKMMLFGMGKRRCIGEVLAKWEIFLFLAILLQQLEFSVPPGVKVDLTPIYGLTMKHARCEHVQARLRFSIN
Chain of human CYP2D6, CYP2D6 (gene 1565) (P10635 whole entry, looked up): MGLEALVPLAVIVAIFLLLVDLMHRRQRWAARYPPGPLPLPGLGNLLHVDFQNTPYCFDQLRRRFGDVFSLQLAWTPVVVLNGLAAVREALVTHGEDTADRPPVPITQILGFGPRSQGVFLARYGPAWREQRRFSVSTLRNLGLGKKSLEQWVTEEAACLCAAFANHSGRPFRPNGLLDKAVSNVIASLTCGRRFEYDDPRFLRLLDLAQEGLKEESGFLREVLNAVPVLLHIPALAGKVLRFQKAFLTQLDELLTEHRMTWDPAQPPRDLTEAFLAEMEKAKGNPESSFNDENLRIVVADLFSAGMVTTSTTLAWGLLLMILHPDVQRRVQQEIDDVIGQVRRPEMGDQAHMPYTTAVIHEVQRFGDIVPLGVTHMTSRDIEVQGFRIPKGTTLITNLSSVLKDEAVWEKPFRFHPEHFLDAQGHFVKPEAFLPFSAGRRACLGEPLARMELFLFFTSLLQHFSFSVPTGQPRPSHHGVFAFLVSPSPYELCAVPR
Chain of human CYP2C8, CYP2C8 (gene 1558) (P10632 whole entry, looked up): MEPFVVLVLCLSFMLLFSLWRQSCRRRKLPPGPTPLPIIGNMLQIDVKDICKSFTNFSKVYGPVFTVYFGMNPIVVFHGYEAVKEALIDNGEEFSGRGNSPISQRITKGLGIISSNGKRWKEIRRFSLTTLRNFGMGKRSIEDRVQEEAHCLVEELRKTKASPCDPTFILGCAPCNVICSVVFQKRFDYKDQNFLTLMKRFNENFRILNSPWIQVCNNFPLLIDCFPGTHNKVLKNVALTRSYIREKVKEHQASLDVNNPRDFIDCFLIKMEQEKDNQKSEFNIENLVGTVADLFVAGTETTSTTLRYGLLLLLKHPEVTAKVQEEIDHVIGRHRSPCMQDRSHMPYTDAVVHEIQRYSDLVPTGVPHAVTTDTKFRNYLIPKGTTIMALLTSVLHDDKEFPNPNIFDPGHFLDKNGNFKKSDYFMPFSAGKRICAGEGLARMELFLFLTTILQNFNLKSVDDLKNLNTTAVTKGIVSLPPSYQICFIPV

CNC(=O)CSP(=S)(OC)OC
inactive: [1] | [2] | [3] | [4] | [5] | [6] | [7] | [8] | [10]
active: [9] 4.5 µM | [11] 2.73 µM

O=C(O)COc1ccc(Cl)cc1Cl
active: [11] 10 µM
inactive: [1] | [2] | [3] | [4] | [5] | [6] | [7]

O=C(Nc1ccccc1)Nc1cnns1
active: [9] 5.8 µM | [12] 3.55 µM | [14] 6.13 µM
inactive: [1] | [2] | [3] | [4] | [5] | [6] | [7] | [13]

CC1(C)C(C=C(Cl)Cl)C1C(=O)OC(C#N)c1ccc(F)c(Oc2ccccc2)c1 (stereo unspecified)
active: [1] 7.41 µM | [6] 29.9 µM | [7] 14.2 µM | [15] 10 µM | [11] 13.5 µM
inactive: [2] | [3] | [4] | [5] | [8]

Cc1[nH]c(=O)n(C(C)(C)C)c(=O)c1Cl
inactive: [3] | [7]
active: [1] 5.42 µM | [2] 20 µM | [4] 9.4 µM | [5] 9.86 µM | [6] 16 µM | [11] 6.8 µM

O=S1OCC2C(CO1)C1(Cl)C(Cl)=C(Cl)C2(Cl)C1(Cl)Cl (stereo unspecified)
active: [1] 35.5 µM | [2] 36.7 µM | [3] 34.4 µM | [4] 16.1 µM | [5] 36.6 µM | [6] 14.2 µM | [7] 29 µM | [16] 4.85 µM | [11] 1.64 µM
inactive: [8]

CN1CSC(=S)N(C)C1
active: [1] 15 µM | [2] 19.8 µM | [3] 31.6 µM | [4] 14.4 µM | [5] 20.2 µM | [6] 5.99 µM | [16] 10 µM | [11] 10 µM
inactive: [7] | [9]

Oc1cc(Cl)ccc1Oc1ccc(Cl)cc1Cl
active: [1] 12.5 µM [middle of 4 runs] | [2] 12.7 µM [middle of 4 runs] | [3] 15.8 µM [middle of 4 runs] | [4] 13.8 µM [middle of 4 runs] | [5] 12.8 µM [middle of 4 runs] | [6] 8.46 µM and 8.15 µM and 6.76 µM | [7] 15.3 µM and 22.3 µM and 14.9 µM | [12] 9.33 µM | [17] 4.51 µM

CCN(CC)C(=O)SCc1ccc(Cl)cc1
active: [11] 10 µM
inactive: [1] | [2] | [3] | [4] | [5] | [6] | [7]

COC(=O)c1ccccc1S(=O)(=O)NC(=O)Nc1nc(C)nc(OC)n1
active: [4] 15.5 µM | [11] 5 µM
inactive: [1] | [2] | [3] | [5] | [6] | [7] | [10]

CC(C)N(C(=O)COc1nnc(C(F)(F)F)s1)c1ccc(F)cc1
active: [6] 15.8 µM | [11] 1.05 µM | [14] 10 µM
inactive: [1] | [2] | [3] | [4] | [5] | [7]

C#CCN1C(=O)COc2cc(F)c(N3C(=O)C4=C(CCCC4)C3=O)cc21
active: [2] 16.3 µM | [16] 4.2 µM | [13] 2.5 µM
inactive: [1] | [3] | [4] | [5] | [6] | [7] | [12]

CC[C@H](C)[C@H]1O[C@]2(C=C[C@@H]1C)C[C@@H]1C[C@@H](C/C=C(\C)[C@@H](O[C@H]3C[C@H](OC)[C@@H](O[C@H]4C[C@H](OC)[C@@H](O)[C@H](C)O4)[C@H](C)O3)[C@@H](C)/C=C/C=C3\CO[C@@H]4[C@H](O)C(C)=C[C@@H](C(=O)O1)[C@]34O)O2 (tested in a mixture with another compound)
inactive: [8] | [18]
active: [1] 5.58 µM | [2] 5.19 µM | [3] 10.8 µM | [4] 6.1 µM | [5] 4.07 µM | [6] 4.56 µM | [7] 5.54 µM | [17] 2.79 µM | [13] 5.47 µM | [11] 6.36 µM | [14] 12.7 µM
